# This is part of a sample that, as a whole, favours compounds with a hit. Of some 83,000 tested, about 20% had one in any assay.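 Method: cells in 96-well plates; compound added at one concentration; 48 h incubation; percent growth measured; values under 10 scored active.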 Calls of active or inactive are those of the source.
# Test system: OVCAR-5 ovarian
# Test: NCI-60 one-dose screen, 48 h (100 = growth as untreated, 0 = no growth, -100 = all killed)
# Conditions: 10 µM unless noted
# Procedure: Growth inhibition of the OVCAR-5 human tumor cell line is measured as a screen for anti-cancer activity. Cells are grown in 96 well plates and exposed to the test compound for 48 hours. Compounds are tested at a single concentration, which is 10^-5 M for most compounds. The reported endpoint is percent growth (GI% or GIPRCNT), where numbers from 0 - 100% represent growth inhibition, and numbers from -100% - 0 represent cell death. For example, a value of 40 represents 60% growth inhibition. A value of 0 means no net growth occurred over the course of the experiment. A value of -40 indicates 40% of cells at the beginning of the experiment died by the end of the experiment. A value of -100 means all cells are dead at the end of the experiment.
# NCI-60 Human Tumor Cell Lines Screen was performed using the standard one-dose NCI protocol, which is described in more detail at https://dtp.cancer.gov/discovery_development/nci-60/default.htm.
# Compounds with GIPRCNT values below 10 were considered active. Activity score was based on GIPRCNT using the following formula: […]
# Score is 0 for GIPRCNT values of 100 or above, 50 for GIPRCNT values of 0, and 100 for GIPRCNT values of -100.
row,SMILES,growth
1,CN(C(=O)c1ccccc1)N(C)C(=O)c1ccccc1,99.3% (inactive)
2,C=C(C)[C@@H]1C/C=C(/C=O)CC[C@@H]2O[C@@]2(C)CC/C=C(\C)CC1,97.2% (inactive)
3,Nc1c2ccccc2nc2ccccc12 (tested in a mixture with another compound),15.6% (inactive)
4,O=C(Oc1ccc[nH]c1=O)c1cccc(Cl)c1,97.5% (inactive)
5,ClC1=C(Cl)C(Cl)=C(Cl)C1=Cc1ccc(Cl)cc1,71.9% (inactive)
6,COc1cccc2c1C(=O)c1c(O)c3c(c(O)c1C2=O)C[C@@](O)(/C(C)=N/NC(=O)c1cccc([N+](=O)[O-])c1)C[C@@H]3OC1CC(N)C(O)C(C)O1 (stereo not given in full),-9.12% (active)
7,COc1ccc(-n2nc3c(c2-c2ccc(OC)c(OC)c2)-c2oncc2CC3)cc1,99.5% (inactive)
8,CCC(=O)Nc1ccccc1C#C/C=C\C#Cc1ccccc1C(F)(F)F,53.8% (inactive)
9,COc1cc(-c2cc(C(=O)Nc3nc4ccccc4s3)nc3cc(-c4ccccc4)nn23)cc(OC)c1OC,106% (inactive)
10,NCCCc1nnc(CCC(=O)c2nc3ccccc3[nH]2)o1,104% (inactive)
11,C=C(C)[C@@H]1C[C@H](O)Cc2cc(Cl)cc(Cl)c2N1,81.9% (inactive)
12,CCN(CC)CCCCNc1c2ccccc2[n+](C)c2c1[nH]c1ccccc12,-5.18% (active)
13,CCCc1cccc(CCC)c1O,117% (inactive)
14,Cc1cccc(Cl)c1NC(=O)c1ccc2nc(NC(=O)NC3CC(C)(C)NC(C)(C)C3)sc2c1,78% (inactive)
15,CN=C(NC)N/N=C(C)\C=N\NC(=NC)NC,116% (inactive)
16,COc1ccc(-c2csc(NC(=O)c3cc(O)c(O)c(O)c3)n2)cc1,86.1% (inactive)
17,CC(=O)NCCSC(=O)C(=O)SCCNC(C)=O,95.8% (inactive)
18,Cc1ccc2c(c1)C(=O)/C(=C/c1ncc([N+](=O)[O-])n1C)O2,8.96% (active)
19,Cc1cc2c(cc1[N+](=O)[O-])NC(CNC(C)C)CC2 (stereo not given),88.7% (inactive)
20,Cc1ccc([N+](=O)[O-])cc1NC(=O)Nc1cccc(F)c1,89.6% (inactive)

row,SMILES,growth
1,COc1cc(/C=C2\CCC/C(=C\c3ccc(OCC4CO4)c(OC)c3)C2=O)ccc1OCC1CO1 (stereo not given),86% (inactive)
2,CC(C)[C@H]1CC[C@H]2[C@@H](CC[C@H]3[C@](C)(CN)CCC[C@]23C)C1,74.7% (inactive)
3,CCC(C)CC(C)C(=O)c1c(O)ccn(O)c1=O (stereo not given),72.8% (inactive)
4,COc1cc(C2NC(c3ccc(Cl)cc3)C(C)C(=NC(=O)c3cnccn3)C2C)cc(OC)c1OC (stereo not given),94.5% (inactive)
5,COc1cc(/C=C/C(=O)c2c(-c3ccc(Cl)cc3)nc3sc(C)nn23)cc(OC)c1OC,106% (inactive)
6,Cc1c(C)c(N2C(=O)C=CC2=O)c(C)c(C)c1N1C(=O)C=CC1=O,91% (inactive)
7,CCn1c2c(c3ccccc31)SC1c3cccn3CCN1C2=S (stereo not given),104% (inactive)
8,N=c1ccn2c(n1)O[C@@H]1[C@@H](O)[C@H](CO)O[C@@H]12,81% (inactive)
9,O=C(Nc1ccc(Nc2ccncc2)cc1)c1ccc(Nc2ccnc3ccc([N+](=O)[O-])cc23)cc1[N+](=O)[O-],97.4% (inactive)
10,COc1ccc2c(c1)C(=O)/C(=C/c1cccc(OCC(=O)c3ccccc3)c1)CC2,102% (inactive)
11,CCC[C@H](N[C@@H](C)C(=O)N1[C@H](C(=O)O)C[C@@H]2CCCC[C@@H]21)C(=O)OCC,88.9% (inactive)
12,Cc1cc([N+](=O)[O-])c(C)cc1C(=O)O,93.7% (inactive)
13,Nc1nc(N)c([N+](=O)[O-])c(=O)[nH]1,100% (inactive)
14,O=C(/C=C/c1cc2ccccc2[nH]c1=O)c1ccc(Cl)cc1,55.9% (inactive)
15,CCOC(=O)c1c(C)c(C(=O)OCC)n(C)c1C,114% (inactive)
16,C=C(C)[C@H]1CC/C(C)=C/CC[C@]2(C)O[C@H]2CC/C(COC(C)=O)=C\C1=O,98.7% (inactive)
17,O=C(Nc1ccc(Cl)cc1)c1cc2c(cc1O)[nH]c1ccccc12,59.8% (inactive)
18,CCCCCCCCSc1ncnc2c1ncn2CO,103% (inactive)
19,O=C1Cc2cc(CCn3cncn3)c(Cl)cc2N1,87.4% (inactive)
20,COC(=O)c1ccc2c(c1)nc(-c1ccc(O)c(OC)c1)n2-c1cc(C(C)(C)C)[nH]n1,117% (inactive)

# From PubChem BioAssay (NCI)
